Each structure is given as a SMILES string. Inconclusive results are not listed. Activity calls are given as the source filed them. Calls come from the whole dose curve; as a rule, active = well fitted inhibition curve with a large enough effect; inconclusive = small, poorly fitted or top-dose-only effect; inactive = flat fitted curve, though single readings scatter. Where a SMILES comes first, the peptide text is derived from it. The star is where a group is joined. PhAc = O=C(Cc1ccccc1)*

For this test, the system named is HACAT. Put plainly: qHTS assay to identify novel small-molecules to repurpose for Merkel cell carcinoma treatment (AID 1296009). Note: nearly all actives have a fitted effect of over 60% in size. As to conditions: MCC and control cell lines, CellTiter-Glo viability, 72 h; at 44.8 µM (top of the series) unless noted. In outline: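 72 hr, 37 degree celsius; NPC 8-pt / MIPE 11-pt dose response; compound pinned in DMSO; CellTiter-Glo, 10 min RT, luminescence; normalized to no-cell and DMSO controls.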
With `COC1CC(O[C@H]2CC[C@@]3(C)C(=CC[C@]4(O)C3[C@H](O)[C@@H](O)[C@]3(C)[C@@H]([C@H](C)O)CC[C@@]34O)C2)OC(C)C1OC1CC(OC)C(OC2CC(OC)C(OC3OC(C)C(OC4OC(CO)C(O)C(O)C4O)C(OC)C3O)C(C)O2)C(C)O1` (some centres not stated), the outcome is “inactive [at 9.27 µM]”.
As for `C=C1CCC2[C@](C)(CO)CCC[C@@]2(C)[C@@H]1CCC1=CCOC1=O` (some centres not stated), the call was inactive.
On to `C=C1CCC[C@]2(C)CC[C@@](O)(C(=C)C(=O)O)C[C@@H]12`, for which the call was inactive.
Take `CC1CC(=O)[C@]2(O)C(C(=O)OCCc3ccc(O)cc3)=CO[C@@H](O[C@@H]3O[C@H](CO)[C@@H](O)[C@H](O)[C@H]3O)[C@H]12` (some centres not stated): the outcome is “inactive [at 17.4 µM]”.
On to `COC(=O)C1=COC(O[C@@H]2O[C@H](CO)[C@@H](O)[C@H](O)[C@H]2O)[C@@H]2[C@@](C)(O)[C@@H](OC(=O)/C=C/c3ccccc3)C[C@]12O` (some centres not stated), for which the outcome is “inactive [at 17.4 µM]”.
`CCC[C@H](N[C@@H](C)C(=O)N1[C@H](C(=O)O)C[C@@H]2CCCC[C@@H]21)C(=O)O`: the outcome was inactive.
`CC1OC(OC2C(OC(=O)[C@]34CCC(C)(C)C[C@H]3C3=CCC5[C@@]6(C)CC[C@H](OC7OC(C(=O)O)C(O)C(O)C7O)C(C)(C)C6CC[C@@]5(C)[C@]3(C)CC4O)OC(CO)C2O)C(O)C(O)C1OC1OCC(O)C(O)C1O` (some centres not stated): the outcome was “inactive [at 9.27 µM]”.
Turning to `CCOC(=O)CNC(=O)[C@@H]1CCCN1C(=O)Cc1ccccc1` (PhAc-Pro-Gly-OEt), the outcome was inactive.
Take `C/C(=C\CC[C@H](CO)[C@@H]1CC[C@]2(C)C3=C(CC[C@@]12C)[C@@]1(C)CCC(=O)C(C)(C)C1CC3)C(=O)O` (some centres not stated): the outcome is “inactive [at 17.4 µM]”.
Take `C=C1CCC2C(C)(C)CCC[C@]2(C)[C@H]1CC/C(C)=C/C(=O)O` (some centres not stated): the molecule was classed as inactive.
On to `COCC1OC(OC(C)(C)C2CCC3(C)C=C(C4CCC5C4(C)CC(O)C4OC(C(C)(C)O)CCC45C)CCC3O2)C(NC(C)=O)C(O)C1O` (configuration not stated), for which the outcome was “inactive [at 17.4 µM]”.
Regarding `C=C1CCC2[C@](C)(CCC[C@]2(C)C(=O)O)[C@H]1CC/C(C)=C/C(=O)OC` (some centres not stated), the call was inactive.
As to `COC(=O)c1c(CC=C(C)C)c(OC2OC(CO)C(O)C(O)C2O)c2ccccc2c1OC1OC(CO)C(O)C(O)C1O` (configuration not stated), the outcome was “inactive [at 17.4 µM]”.
For the molecule `O=C(Cc1ccccc1)OC[C@H]1O[C@H](O[C@H]2O[C@H](CO)[C@@H](O)[C@H](O)[C@H]2O)[C@H](O)[C@@H](O)[C@@H]1O`, the outcome was “inactive [at 17.4 µM]”.
For `CC1=C2C[C@H]3OC(=O)[C@H](O)[C@@]4(O)[C@@H](C)[C@@H](O)[C@H](O)C([C@@]2(C)[C@H](O)[C@@H](O)C1)[C@@]34C` (some centres not stated), the call was inactive.
`CC1CC(=O)C2=C(O1)OC1(C)CCC3C(C)(C)C4OC4C(=O)C3(C)C1C2` (configuration not stated): the molecule was classed as inactive.
Then `COc1ccnc(CCc2nc3ncccc3[nH]2)c1`, with “inactive”; and `C/C(=C/CO)CC[C@H]1[C@]2(C)C[C@H](O)CC(C)(C)[C@H]2CC[C@]1(C)O`, with “inactive”; and `COc1c2c(c(C)c3c1C(=O)OC3)OC1(C)CC(O)C34OC(O)(CCC3(C)C1C2)OC4(C)C` (configuration not stated), with “inactive [at 17.4 µM]”.
Turning to `COC(=O)[C@]1(Cc2ccc(O)c(CC=C(C)C)c2)OC(=O)C(O)=C1c1ccc(O)cc1`, the outcome is “inactive [at 17.4 µM]”.
Next, `COc1cnc(-c2ccc(Cn3c(CC(C)(C)C(=O)O)c(SC(C)(C)C)c4cc(OC[C@@H]5Cc6ccccc6N5C(C)=O)ccc43)cc2)nc1`: “inactive”; `CCC(C)C(=O)O[C@H]1C[C@](C)(O)[C@]23OC(C)(C)[C@H](C[C@H](OC(=O)c4ccccc4)[C@]2(COC(C)=O)[C@H]1OC(=O)C(C)CC)[C@H]3OC(C)=O` (some centres not stated): “inactive [at 17.4 µM]”.
On to `CC1CC2(O)OC(=O)C3=C2C(CCC3)[C@@]12C[C@@H](c1ccoc1)OC2=O` (some centres not stated), for which the call was inactive.
On to `COc1cc(C(C)=O)ccc1O[C@@H]1O[C@H](CO)[C@@H](O)[C@H](O)[C@H]1O`, for which the call was inactive.
On to `COC(=O)C1=COC(OC2OC(CO)C(O)C(O)C2O)C2C(C)C(OC(C)=O)C(OC(=O)c3ccccc3)C12` (configuration not stated), for which the outcome is “inactive [at 17.4 µM]”.
Next, `COc1ccnc2[nH]cc(C(=O)C(=O)N3CCN(C(=O)c4ccccc4)CC3C)c12` (configuration not stated): “inactive”.
With `C[C@@H]1O[C@@H](O[C@H]2[C@H](O)[C@@H](O)[C@H](OC[C@H]3O[C@@H](OC(=O)[C@]45CCC(C)(C)C[C@H]4C4=CCC6[C@@]7(C)C[C@@H](O)[C@H](O)[C@@](C)(CO)C7[C@H](O)C[C@@]6(C)[C@]4(C)CC5)[C@H](O)[C@@H](O)[C@@H]3O)O[C@@H]2CO)[C@H](O)[C@H](O)[C@H]1O` (some centres not stated), the outcome is “inactive [at 9.27 µM]”.

Values taken from PubChem BioAssay (NCATS).
